Screening data deposited in PubChem by National Center for Advancing Translational Sciences (NCATS).
SW480 rereplic: inducers of DNA re-replication in SW480 colon cancer cells; SW480 DNA re-replication, Hoechst DNA content imaging, 48 h; Potency, µM (highest dose often 46.1 µM), inactives show top-dose re-replication activation, hits mostly activators; 340,000 tested, 1.8% active; further: potency means the concentration at half of the fitted maximal effect; % of control where 0% means no effect; nearly all actives have a fitted effect of over 55% in size
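Image-based read-out: total Hoechst fluorescence of nuclei (405 nm excitation, 500-530 nm emission), with hits raising the fraction of high-intensity nuclei. SW480 colon cells incubated 48 hr with compounds at 37 C.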
MCF10A rereplic: inducers of DNA re-replication in MCF 10A breast cells | MCF 10A DNA re-replication, Hoechst nuclear intensity, 48 h | Potency, µM (top dose mostly 46.1 µM), without a hit: at the top dose activity, positive = re-replication, actives largely listed as activators | 350,000 tested, 2.9% active | AID 624296; further: potency means the concentration at half of the fitted maximal effect; % of control where 0% means no effect; nearly all actives have a fitted effect of over 50% in size
KB-V1 MDR tox: KB-V1 MDR subline cytotoxicity. 400,000 tested, 3.4% active. AID 1347076. KB-V1 MDR cells viability, CellTiter-Glo, 72 h. Potency, µM (titrated, usually from 46.1 µM), usual class: cytotoxic; further: potency means the concentration at half of the fitted maximal effect; on the % scale 0 is the no-effect control and ±100 the full control effect; nearly all actives have a fitted effect of over 60% in size
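In this primary screen, KB-V1 cells overexpressing P-gp are incubated with library compounds (lowest to highest concentration) for 72 h at 37 degrees C before a luminescent ATP viability read.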
KB-3-1 tox: kills parental KB-3-1 adenocarcinoma cells; KB-3-1 viability, CellTiter-Glo ATP luminescence, 72 h; Potency, µM (doses to about 46.1 µM), hits mostly cytotoxic; 400,000 tested, 1.4% active; further: potency means the concentration at half of the fitted maximal effect; on the % scale 0 is the no-effect control and ±100 the full control effect; nearly all actives have a fitted effect of over 60% in size
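Using CellTiter-Glo luminescence, growth of non-resistant KB-3-1 adenocarcinoma cells is assessed 72 h after pin-tool compound addition at 37 °C. Normalized responses across the concentration series yield fitted curves.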
D3 antag: antagonists of human D3 dopamine receptor; 360,000 tested, 2.5% active; max response, negative = inhibition, %; P35462; D3R cells, DiscoveRx beta-arrestin luminescence, antagonist mode; active compounds read low; in the data active means max response below about -50%; inconclusive means no clear call, values can overlap the other calls; further: on the % scale 0 is the no-effect control and ±100 the full control effect
Target sequence (P35462 whole entry, looked up): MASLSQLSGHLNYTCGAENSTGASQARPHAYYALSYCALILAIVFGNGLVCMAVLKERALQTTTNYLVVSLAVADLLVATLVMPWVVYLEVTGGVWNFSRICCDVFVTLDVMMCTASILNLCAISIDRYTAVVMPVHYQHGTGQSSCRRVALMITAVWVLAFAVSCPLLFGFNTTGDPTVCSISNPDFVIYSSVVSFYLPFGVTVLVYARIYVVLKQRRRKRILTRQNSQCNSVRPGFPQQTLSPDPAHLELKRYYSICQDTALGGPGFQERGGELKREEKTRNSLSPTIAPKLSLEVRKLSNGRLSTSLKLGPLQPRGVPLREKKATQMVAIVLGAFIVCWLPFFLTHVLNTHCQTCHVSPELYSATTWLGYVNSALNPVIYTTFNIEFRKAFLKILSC
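Cells plated overnight at 1500 cells/well, then exposed to library compounds with dopamine controls for 90 minutes at 37 degrees C. DiscoveRx reagent added for 30–60 minutes at room temperature; luminescence read, quantitative HTS format.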
D3 ag: agonists of human D3 dopamine receptor; D3R DiscoveRx beta-arrestin cells, luminescence, 90 min; max activation, %; 410,000 tested, 0.58% active; in the data active means max activation above about 30%; further: 0% is about no effect
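Cells at 1500/well, incubated overnight, then treated with pinned compounds (dopamine as control) for 90 min at 37 degrees C. DiscoveRx reagent added for 30 - 60 minutes at room temperature; luminescence read.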
* = called active by the depositor; i = inactive; ? = inconclusive; . = not tested or not shown; ! = a repeat was not active. Only some compounds are listed: those with a hit (about 8.9% of all), similar ones and a draw of the others. Unless noted, the call rests on the fitted dose curve; in most records, active means well fitted curve in the direction sought with a large enough effect; inconclusive means small, poorly fitted or top-dose-only effect, or another doubt; inactive means no such curve, though single readings can be large; an effect the other way counts as inactive or inconclusive.

SMILES	SW480 rereplic	MCF10A rereplic	KB-V1 MDR tox	KB-3-1 tox	D3 antag	D3 ag
Cc1cccc(C)c1NC(=O)c1cc(S(=O)(=O)N2CCc3ccccc3C2)ccc1F	.	.	i	i	.	9.4
COc1cc(OC)c(CN2CCCCCCC2)cc1Br	-4.1%	1.4%	i	i	?	-32.5
O=C(Cn1ncc2c(=O)oc3ccccc3c21)Nc1cc(F)ccc1F	.	.	i	i	.	-9.7
Cc1cc(C(=O)N2CCN(c3ncccn3)CC2)sc1-c1ccccc1	7.1%	7.0%	20.6µM*	i	-8.1	-0.5
COc1ccc(C)cc1NC(=O)Cc1c(C(=O)O)c(C)cn1C	.	.	i	?	.	5.7
CSCCC(NS(=O)(=O)c1ccc2c(c1)oc(=O)n2C)C(=O)NCc1ccc(Cl)cc1 (centres undefined)	.	.	.	.	.	-15.9
O=C(CSc1oc(-c2ccco2)nc1S(=O)(=O)c1ccc(Br)cc1)c1ccccc1	.	.	i	i	.	2.8
N#CCCCSc1ncccc1-c1nc2ccccc2[nH]1	-8.3%	0.2%	13µM*	i	20.1	6.1
O=[N+]([O-])c1ccc(N=Nc2ncc[nH]2)cc1	?	?	?	?	-111.0*	-14.5
CNC(=O)C1CCC(Cn2c(=O)c3sccc3n(CC(=O)NCc3cccc(OC)c3)c2=O)CC1 (centres undefined)	.	.	i	i	.	2.0
C/C(=N\NC(=O)Cc1ccccc1)c1cccs1	15.0%	18.4µM*	i	i	-12.8	-6.6
COc1ccc(Cl)cc1C(=O)Nc1ccc(NC(C)=O)cc1	-26.6%	-7.4%	i	i	6.0	-2.9
CCOC(=O)C1Nc2ccc(OC(F)(F)F)cc2C2C=CCC12 (centres undefined)	13.7%	21.6%	i	i	7.0	-18.0
O=C(Nc1ccc2ccccc2c1)Nc1nnc(-c2cccnc2)s1	.	.	i	?	.	.
COc1cccc(OCC(=O)N2CCCc3ccccc32)c1	-3.3%	13.4%	?	i	-7.7	2.0
CCCCCOC(=O)c1ccc(Nc2nc(C(=O)OCC)nc3ccccc23)cc1	.	.	i	i	.	4.1
CN(CCCOc1ccccc1F)Cc1ccccc1	?	?	?	i	-85.5*	-30.6
COc1ccc(NC(=O)CSc2ncccc2C(=O)O)cc1OC	.	.	?	i	.	4.7
CCn1c2ccccc2c2cc(CN3CCN(Cc4ccc(Cl)cc4)CC3)ccc21	.	.	.	.	.	-38.8
CCCCc1ccc(C(=O)COC(=O)c2ccc3nc(C)c(C)nc3c2)cc1	.	.	i	?	.	.
COc1ccc(-c2cc(C(=O)Nc3ccc(OC)c(OC)c3)[nH]n2)c(C)c1	.	.	i	i	-59.7*	-14.7
O=C(CCl)N(C1CCCC1)C1CCS(=O)(=O)C1 (centres undefined)	20.6µM*	?	i	?	-2.7	8.4
COc1ccc(C2=CC(=O)C[C@H](COCc3ccccc3)N(C(=O)OC(C)(C)C)O2)cc1	-5.9%	23.1µM*	i	i	-25.9	-23.5
CCOc1ccc(OCC)c(NC(=O)c2cnc3c(-c4ccccc4)c(C)nn3c2C)c1	.	.	i	i	.	14.8
Cc1cc(-c2ccccc2)nc2oc3c(c12)NC(=O)CN(c1ccccc1)C3=O	14.6µM*	3.6%	?	i	-7.1	-4.6
SMILES	SW480 rereplic	MCF10A rereplic	KB-V1 MDR tox	KB-3-1 tox	D3 antag	D3 ag
CC1(C)Cc2nc3sc4c(SCC(=O)NCc5ccco5)ncnc4c3cc2CO1	3.26µM*	3.26µM*	?	4.61µM*	-3.0	-2.0
Cc1ccc(OCCCC(=O)Nc2nc3ccccc3[nH]2)cc1	1.8%	2.6%	?	?	-0.8	7.1
O=C(NC1CC1)C1CCCN1S(=O)(=O)c1ccc2ccccc2c1 (centres undefined)	?	6.0%	?	16.4µM*	11.9	-0.6
Cc1cccc(NC(=O)CCN2CCN(c3ccccc3F)CC2)c1	.	.	i	i	.	38.9*
CC(=Nc1ccc(Br)cc1)c1sc2ccccc2c1O	1.0%	13.3%	i	i	29.8	5.0
O[C@@H](c1cc(C(F)(F)F)nc2c(C(F)(F)F)cccc12)[C@H]1CCCCN1	?	?	?	18.4µM*!	38.4	22.6
Cn1c(CCN2CCCCC2)nc2cc(NC(=O)NC3CCCCC3)ccc21	-2.2%	2.1%	i	i	-9.5	-12.6
COc1ccccc1/C=C/c1nc2ccccc2n1C(C)C	.	.	i	i	.	-8.2
CCC(=O)Nc1ccccc1-c1nc2ccccc2n(CC(=O)c2ccc(C)c(C)c2)c1=O	.	.	i	i	.	5.5
COc1ccc(C2(C)CC(C)(C)Nc3ccccc32)cc1 (centres undefined)	-1.8%	-6.0%	i	i	-0.9	-2.8
CCOC(=O)C1CCCN(CCC(=O)Nc2ccc(Br)c(C)c2)C1 (centres undefined)	-1.2%	10.5%	i	i	-54.4*	-8.7
C[C@@H]1CN([C@@H](C)CO)S(=O)(=O)c2ccc(Br)cc2O[C@@H]1CN(C)C(=O)c1ccc(F)cc1	.	.	i	i	?	-1.8
O=C(Cn1cccc1C(=O)c1ccccc1)NCCCN1CCOCC1	0.3%	-1.7%	i	i	14.5	3.6
COc1ccccc1C(=O)Nc1nc2ccccc2s1	-1.0%	16.7%	?	?	63.0	-0.4
COc1ccc(N/C=C/c2nc(SC)nnc2C)cc1	14.6µM*	?	i	i	4.5	1.4
CSc1ccccc1C(=O)Nc1ccc2c(c1)OCCO2	0.8%	0.1%	i	i	27.8	-10.0
CCCCOc1ccc(C(=O)CCN2CCCCC2)cc1	10.3µM*!	16.4µM*	i	i	-56.0*	-43.6
C/C=C1\[C@H]2C=C(C)C[C@]1(N)c1ccc(=O)[nH]c1C2	.	.	.	.	.	6.9
C=CCSc1nnc(NC(=O)COc2ccc3ccccc3c2)s1	3.7%	-2.2%	i	i	-65.9*	-1.8
CCn1c(SCC(=O)N2CCN(c3ccc(Cl)cc3)CC2)nc2ccccc2c1=O	-2.6%	24.0%	2.59µM*	i	34.7	7.3
O=C(CSc1nc2ccccc2c(=O)n1-c1ccc(F)cc1)NCc1ccco1	-3.2%	8.4%	11.6µM*	i	21.3	0.2
